Screens as filed in PubChem BioAssay.
Only some compounds are listed: those with a hit (about 2.5% of all), similar ones and a draw of the others.
Apoferritin bind: binds horse apoferritin like a general anesthetic | P02791 | Potency, µM (titrated, usually from 77.5 µM), actives largely listed as inhibitors | hit rate 0.074% among 350,000 | AID 485281 | apoferritin/1-aminoanthracene competitive binding, fluorescence; active = well fitted inhibition curve with a large enough effect; inconclusive = small, poorly fitted or top-dose-only effect; inactive = no such curve, though single readings can be large or run the other way; also: nearly all actives have a fitted effect of over 20% in size
Target sequence (P02791 2-175 limits assumed): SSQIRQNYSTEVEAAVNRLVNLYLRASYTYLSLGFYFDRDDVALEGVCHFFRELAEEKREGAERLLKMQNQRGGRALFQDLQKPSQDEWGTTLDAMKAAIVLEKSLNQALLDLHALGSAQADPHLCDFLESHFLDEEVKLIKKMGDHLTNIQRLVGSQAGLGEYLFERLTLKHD
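10 uM apoferritin + 50% sat. 1-AMA, PBS; cpd 10 min RT; Ex380/Em535 endpoint; normalized to free probe vs complex; 4-param Hill fit; propofol titration as pos. ctrl.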
D2 ag-1: activates the human D2 dopamine receptor; P14416; HEK293 T-REx D2 cells, calcium flux agonist mode; activation, % at 2 µM; hit rate 0.53% among 340,000; AID 485358;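 active = activation over 3 SD above normal in the single-dose calcium agonist read, cut at about 30% in these data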
Target sequence (P14416 whole entry, looked up): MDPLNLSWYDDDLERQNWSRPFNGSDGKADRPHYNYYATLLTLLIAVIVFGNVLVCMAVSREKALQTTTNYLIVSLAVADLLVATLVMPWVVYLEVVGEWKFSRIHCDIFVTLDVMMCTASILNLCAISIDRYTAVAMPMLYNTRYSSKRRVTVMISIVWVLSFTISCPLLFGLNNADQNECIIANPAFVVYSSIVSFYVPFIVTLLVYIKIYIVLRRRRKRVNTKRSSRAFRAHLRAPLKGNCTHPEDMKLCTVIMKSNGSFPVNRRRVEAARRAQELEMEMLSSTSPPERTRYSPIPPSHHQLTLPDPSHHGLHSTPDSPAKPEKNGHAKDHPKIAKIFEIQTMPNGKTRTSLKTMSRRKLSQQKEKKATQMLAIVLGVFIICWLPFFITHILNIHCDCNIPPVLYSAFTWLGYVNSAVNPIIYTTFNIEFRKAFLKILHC
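Tetracycline-induced HEK293 Trex cells with D2 receptor force-coupled to calcium signaling, plated overnight at 30 C and loaded with no-wash calcium dye. Calcium flux read kinetically for 180 s after compound addition; responses flag agonists.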
D2 PAM-1: positively modulates the human D2 dopamine receptor allosterically | P14416 | HEK293 T-REx D2, calcium flux, EC20 dopamine potentiation | potentiation, % at 10 µM | hit rate 0.34% among 340,000;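 active = potentiation over 3 SD above the plate norm, cut at about 30% in these data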
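Cells plated with tetracycline inducer and held overnight at 30 C; calcium dye loaded 30–90 min at room temperature; baseline taken, compound added and read 180 s; EC20 dopamine then added and read 180 s.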
D2 PAM-2: positive allosteric modulators of human D2 dopamine receptor. P14416. DiscoveRx D2 beta-arrestin cells, luminescence, 90 min; 100% = 57 uM dopamine signal. potentiation, % (concentration not given with the values). hit rate 0.23% among 360,000. AID 624464; in the data active = potentiation above about 50%; inconclusive = mostly about 30% to 49%
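PathHunter D2 cells, attached overnight at 37 deg C, received compound in DMSO plus dopamine at EC20 (50 nM final) for 90 min at 37 deg C. Beta-arrestin recruitment was read as luminescence after 1 h with detection reagent at ambient temperature.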
D2 antag: D2 dopamine receptor (human) antagonism; P14416; HEK293 TREx D2 cells, calcium flux, dopamine EC80; inhibition, % at 10 µM; hit rate 2% among 340,000; in the data active = inhibition above about 30%; inactive = below that, where a call was filed
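Read-out: kinetic calcium fluorescence (1 cycle/s) in inducible HEK293 T-REx D2 cells after an EC80 dopamine addition that followed 180 s compound preincubation. Loss of the dopamine response indicates antagonism.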
D2 ag-2: agonists of human D2 dopamine receptor (beta-arrestin); P14416; DiscoveRx PathHunter D2 beta-arrestin, luminescence, 90 min; 100% = 57 uM dopamine signal; activation, % (test concentration not listed); hit rate 0.084% among 360,000; AID 624465; in the data active = activation above about 40%; inconclusive = between about 15% and that limit
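DiscoveRx PathHunter D2 beta-arrestin cells (2,100/well) attached overnight, then compound-stimulated 90 min at 37 C in HBSS/10 mM HEPES/0.1% Tween-20 buffer; beta-galactosidase complementation read by luminescence after 1 h at ambient temperature. Dopamine 57 uM final (EC100) as control.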
Hits are given with their value; n = inactive; u = inconclusive; x = no result shown.

SMILES	Apoferritin bind	D2 ag-1	D2 PAM-1	D2 PAM-2	D2 antag	D2 ag-2
CCO/C=C1\SC(=S)N(c2ccc(Cl)cc2)C1=O	n	n	n	n	n	n
N=c1c(C(=O)NCc2ccco2)cc2c(=O)n3ccccc3nc2n1Cc1ccccc1	n	n	n	n	38	n
Cc1nc(NCC2CCCO2)nc2c1C(=O)CC(C)C2 (configuration not stated)	n	n	n	n	n	n
COc1ccc(CC(=O)NC(CC(=O)O)c2ccc(OC)cc2)cc1 (configuration not stated)	n	n	n	n	36.5	n
CCCOc1ccc(OCCOCCN2CCc3ccccc3C2)cc1	u	n	n	n	31	n
CN(C)CCNC(=O)c1ccc(CS(=O)(=O)c2c(Cl)cccc2Cl)o1	n	n	n	n	n	n
c1ccc(CCc2nc(-c3ccccc3)no2)cc1	n	n	39	n	n	n
CC(C)n1c(O)c(N=NC(=O)CNC(=O)c2cccnc2)c2ccccc21	n	n	n	n	41	n
CCc1ccc(-c2nc(CSCC(=O)N3CCN(c4ccccn4)CC3)c(C)o2)cc1	u	n	n	n	n	n
COCCCNc1nc(N)c([N+](=O)[O-])c(NC2CCCCC2)n1	n	n	n	n	30	n
OC(C#CCCN1CCCCC1)(c1ccccc1)c1ccccc1	n	n	n	n	33	n
CSc1ccc(NC(=O)Nc2cccn(Cc3ccccc3)c2=O)cc1	n	n	n	n	n	n
COc1ccc(Br)cc1CNc1ccc2[nH]c(=O)[nH]c2c1	n	n	n	n	n	n
CCOc1cccc(Cc2c[nH]c(=O)[nH]c2=O)c1	x	x	x	n	x	n
COc1ccc(F)cc1C(=O)C1CCCN(Cc2ccc3c(c2)OCCO3)C1 (configuration not stated)	n	x	x	n	x	n
CC(C)c1ccc(N2C(=O)/C(=C/N(C)C)SC2=S)cc1	n	30	n	n	n	n
Cc1cc(C(C)(C)CC(C)(C)C)ccc1OCCOCC[N+](C)(C)Cc1ccccc1	32µM	n	n	n	n	n
CCCCOc1ccc(-c2nnc(N)s2)cc1	n	n	n	n	n	n
CCOc1ccc(CN2C(=O)c3ccccc3C2C(=O)NC(C)CC)cc1OC (configuration not stated)	n	n	n	n	n	n
O=C(NCc1cccnc1)C1CC2c3ccccc3C1c1ccccc12 (configuration not stated)	n	x	x	n	x	n
COc1cc2c(cc1OC)CN(C(=O)Nc1ccccc1)CC2	n	n	n	n	n	n
Cc1cccc(C(=O)N2CCCC(N3CCN(c4cccc(Cl)c4)CC3)C2)n1 (configuration not stated)	n	n	n	n	n	n
CC(C)(C)NC(=O)CSc1nnc(CN2CCCCCC2=O)n1-c1ccccn1	n	n	n	n	n	n
COc1ccc(/C=N/NC(=O)c2nn(-c3ccc(C)c(C)c3)c(=O)c3ccccc23)cc1	n	n	n	n	44.7	n
Cc1ccc(C)c(OCC(=O)N(Cc2nnc(-c3ccccc3Cl)o2)C2CC2)c1	x	n	n	n	33	n
SMILES	Apoferritin bind	D2 ag-1	D2 PAM-1	D2 PAM-2	D2 antag	D2 ag-2
COc1ccc(CC(NC(C)=O)C(=O)NC2CCN(c3c(Cc4ccccc4)c(C)nc4ncnn34)CC2)cc1OC (configuration not stated)	n	n	n	x	n	x
CC(=O)C1CCC2C3CCC4=CC(=O)CCC4(C)C3(Br)C(=O)CC12C (configuration not stated)	x	x	x	61.3	x	n
c1ccc(Cn2cc(CNc3ccccc3)nn2)cc1	n	n	n	n	42	n
O=C1/C(=C\c2cc(Br)cc(Br)c2O)SC(=S)N1Cc1ccccc1	n	n	n	n	n	n
CN(CC(=O)NCCc1ccc(S(N)(=O)=O)cc1)CC(=O)Nc1ccc(Cl)c(C(F)(F)F)c1	x	x	x	n	x	n
CCCNC(=O)COC(=O)/C=C/c1ccc(C)o1	n	n	n	n	30.3	n
O=C(CC12CC3CC(CC(Br)(C3)C1)C2)NC1CCCC1	n	n	n	n	34	n
CCCc1cc(C(=O)Nc2ccc(F)c(Cl)c2)no1	n	n	n	n	35	n
Clc1ccc2c(c1)CCc1cccnc1C2=C1CCNCC1	n	x	x	x	30.2	x
Cc1ccc(OCCCN2C(=O)C(=O)c3cccc(C)c32)cc1	u	n	n	n	n	n
COC(=O)c1ccc(Nc2nc(C)nc3c2nnn3Cc2ccccc2)cc1	n	n	n	n	n	n
O=C(NC1CC2CCC(C1)N2Cc1ccco1)c1ccccc1 (configuration not stated)	n	x	n	n	x	n
Nc1nnc(SCC(=O)NNC(=O)c2ccccc2)s1	x	n	n	n	37.2	n
O=C(O)c1ccc(N/N=C/c2ccnc3ccccc23)cc1	n	n	n	n	40	n
Brc1ccc(C2Nc3cccc4cccc(c34)N2)o1	n	n	n	61	n	n
Cc1ccc(S(=O)(=O)Nc2ccc(Cl)cc2)cc1NC(=O)c1cc2c(s1)CCCC2	n	n	n	72	n	n
Brc1ccc2c(c1)OCCOCCOc1cc(Br)ccc1OCCOCCOCCO2	n	n	n	n	n	n
CCCOC(=O)c1ccc(NC(=O)c2nc3nc(C)cc(C)n3n2)cc1	n	n	31	n	n	n
Cn1c(CCN2CCCC2)nc2cc(NS(=O)(=O)c3ccc(F)cc3)ccc21	x	x	x	n	x	n
Cn1c(SCC(=O)Nc2ccc(Cl)cc2F)nnc1-c1ccco1	n	n	n	n	40.4	n
CC1CCC/C(=N/Nc2ccc([N+](=O)[O-])cc2[N+](=O)[O-])C1 (configuration not stated)	n	n	n	74	n	n
CC(C)c1ccc(NC(=O)NC2CC3CCC(C2)N3Cc2cccs2)cc1 (configuration not stated)	n	n	n	n	n	n
Cc1cc(S(=O)(=O)N2CC(=O)N(CCc3ccccc3)C(=O)C2)ccc1F	n	n	31	n	n	n
O/N=C1/CCc2nonc2/C1=N/O	n	n	n	n	39	n
COc1ccc(NC(=S)NCC(c2cccnc2)N2CCOCC2)cc1 (configuration not stated)	n	n	30	n	n	n
O=C(c1cccc(F)c1)N1CCN(C(=O)C(c2ccccc2)c2ccccc2)CC1	n	n	x	n	31.1	n
